# Experimental data taken from PubChem BioAssay (NCATS).
# The source made the active and inactive calls. Calls follow the shape of the dose curve; as a rule, active = well fitted curve in the direction sought with a large enough effect; inconclusive = small, poorly fitted or top-dose-only effect, or another doubt; inactive = no such curve, though single readings can be large or run the other way.
# Biological target: alpha-glucosidase (Oryza sativa, rice) (UniProt Q653V4)
# Assay: Counterscreen for Glucocerebrosidase Inhibitors: qHTS Assay for Rice alpha-Glucosidase at pH 5.0 (AID 997)
# Details: rice alpha-glucosidase enzyme activity; series mostly up to 76.9 µM
# How it was run: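 Rice alpha-glucosidase (4 nM final) with 400 uM 4-methylumbelliferyl-alpha-D-glucopyranoside in citrate buffer pH 5.0, 20 min at room temperature, stopped at pH 10; fluorescence 365/440 nm, compounds 0.7 nM–77 uM, AC50 from Hill fits.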
row,Structure (SMILES),outcome
1,COc1cc2c(c(OC)c1OC)-c1ccc(OC)c(=O)cc1[C@@H](NC(C)=O)CC2,inactive
2,CN1CCN(C2=Nc3cc(Cl)ccc3Nc3ccccc32)CC1,inactive
3,COc1ccc2c(c1)c(CC(=O)O)c(C)n2C(=O)c1ccc(Cl)cc1,inactive
4,COc1nc(C)nc(Cl)c1NC1=NCCN1,inactive
5,O=c1[nH]cc(F)c(=O)[nH]1,inactive
6,Cn1c(=O)c2c(ncn2C)n(C)c1=O,inactive
7,CC(C)C(=O)Nc1ccc([N+](=O)[O-])c(C(F)(F)F)c1,inactive
8,Nc1c2c(nc3ccccc13)CCCC2,inactive
9,Nc1ccn([C@H]2CC[C@@H](CO)O2)c(=O)n1,inactive
10,O=C(CCCN1CCC(O)(c2ccc(Cl)cc2)CC1)c1ccc(F)cc1,inactive
11,NS(=O)(=O)c1cc2c(cc1Cl)NCNS2(=O)=O,inactive
12,Cc1ccccc1N1C(=O)c2cc(S(N)(=O)=O)c(Cl)cc2NC1C (configuration not stated),inactive
13,CCOC(=O)C(C)(C)Oc1ccc(Cl)cc1,inactive
14,CN(Cc1cnc2nc(N)nc(N)c2n1)c1ccc(C(=O)N[C@@H](CCC(=O)O)C(=O)O)cc1,inactive
15,NCCS(=O)(=O)O,inactive
16,CN(C)CCC=C1c2ccccc2C=Cc2ccccc21,inactive
17,Clc1ccccc1C(c1ccccc1)(c1ccccc1)n1ccnc1,inactive
18,CCC1(c2ccccc2)C(=O)NCNC1=O,inactive
19,COc1ccc2[nH]cc(CCNC(C)=O)c2c1,inactive
20,COc1ccc(C2CNC(=O)C2)cc1OC1CCCC1 (configuration not stated),inactive
21,N[C@@H](Cc1c[nH]c2ccc(O)cc12)C(=O)O,inactive
22,Cc1cn([C@H]2C=C[C@@H](CO)O2)c(=O)[nH]c1=O,inactive
